# Experimental data from PubChem BioAssay (NCI).
# This is part of a sample that, as a whole, favours compounds with a hit. Of some 83,000 tested, about 20% had one in any assay.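 A percent growth of 40 corresponds to 60% growth inhibition; 0 means no net growth; -100 means all cells died. Active threshold: below 10.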 A number with no mark means an inactive call. Active and inactive are the calls of the source.
# How the values were obtained:
# Experiment in all cases: NCI-60 one-dose screen, 48 h (100 = growth as untreated, 0 = no growth, -100 = all killed)
# Conditions in all cases: 10 µM unless noted
# DU-145 prostate = test system: DU-145 prostate
# K-562 leukemia = test system: K-562 leukemia
# MALME-3M melanoma = test system: MALME-3M melanoma
# MDA-MB-231 breast = test system: MDA-MB-231 breast
# RXF 393 renal = test system: RXF 393 renal
# SF-268 CNS = test system: SF-268 CNS
# SF-295 CNS = test system: SF-295 CNS
# SF-539 CNS = test system: SF-539 CNS
# UACC-257 melanoma = test system: UACC-257 melanoma
# M14 melanoma = test system: M14 melanoma
# HCT-15 colon = test system: HCT-15 colon
# HT29 colon = test system: HT29 colon
# SNB-75 CNS = test system: SNB-75 CNS
# SNB-19 CNS = test system: SNB-19 CNS
# U251 CNS = test system: U251 CNS
# PC-3 prostate = test system: PC-3 prostate
# SK-MEL-5 melanoma = test system: SK-MEL-5 melanoma
# UACC-62 melanoma = test system: UACC-62 melanoma
# LOX IMVI melanoma = test system: LOX IMVI melanoma
# SK-MEL-28 melanoma = test system: SK-MEL-28 melanoma
SMILES,growth (DU-145 prostate),growth (K-562 leukemia),growth (MALME-3M melanoma),growth (MDA-MB-231 breast),growth (RXF 393 renal),growth (SF-268 CNS),growth (SF-295 CNS),growth (SF-539 CNS),growth (UACC-257 melanoma),growth (M14 melanoma),growth (HCT-15 colon),growth (HT29 colon),growth (SNB-75 CNS),growth (SNB-19 CNS),growth (U251 CNS),growth (PC-3 prostate),growth (SK-MEL-5 melanoma),growth (UACC-62 melanoma),growth (LOX IMVI melanoma),growth (SK-MEL-28 melanoma)
BrCCCOc1ccc(Oc2ccc(OCCCBr)cc2)cc1,116%,109%,117%,104%,80.8%,111%,116%,113%,90.4%,102%,93.3%,107%,86.6%,92.5%,88.1%,101%,97%,94.5%,50.5%,99%
CCCCCc1ccnc(CC(=O)c2ccc(OC)cc2)c1,105%,68.1%,90.3%,98%,106%,98.7%,97.4%,97.2%,90.9%,99.2%,99.7%,70.5%,85.7%,97.8%,88.7%,76.1%,79.4%,89.5%,85%,104%
c1cc[c]([Bi]([c]2ccccc2)[c]2ccccc2)cc1,107%,105%,94%,95.2%,101%,104%,103%,105%,106%,94%,103%,112%,76.9%,102%,99.6%,85.2%,97.8%,94.6%,98.6%,102%
COc1ccc(-c2nnc(SCC(=O)Nc3ccc(C(=O)/C=C/c4cc(OC)c(OC)c(OC)c4)cc3)n2-c2ccccc2)cc1OC,-29.4% [100 µM] (active),31.4% [100 µM],-33.4% [100 µM] (active),-44.6% [100 µM] (active),-24.7% [100 µM] (active),-52.2% [100 µM] (active),-86.2% [100 µM] (active),1.43% [100 µM] (active),22.1% [100 µM],1.87% [100 µM] (active),8.91% [100 µM] (active),3.6% [100 µM] (active),-22% [100 µM] (active),-19.9% [100 µM] (active),-96.9% [100 µM] (active),10.9% [100 µM],-14.6% [100 µM] (active),-42.9% [100 µM] (active),-88.5% [100 µM] (active),18.3% [100 µM]
COc1cc([C@@H]2c3cc4c(cc3[C@H](O)[C@H]3COC[C@@H]23)OCO4)cc(OC)c1OC,96.7%,39.1%,43.3%,73.8%,83.1%,80.9%,56.3%,75%,75.8%,42.4%,59.1%,79.1%,58%,76.9%,77.4%,63.8%,51%,42.7%,75.7%,69.4%
COc1ccc(-c2nc(SCC(C)C)nc(Nc3ccc(C)cc3)c2C#N)cc1,85.9%,68.8%,74.3%,68.4%,88.2%,85.3%,64.4%,63.5%,103%,88.8%,84.8%,82.9%,60.6%,78.4%,21.2%,86.1%,86.1%,102%,73.9%,94.6%
C/C=C/C/C=C/[C@H](C)C[C@H](O)[C@@H]1C[C@@H]2O[C@H]2/C=C/[C@H](O)[C@@H](O)/C=C/C[C@H](C)CC(=O)O1,90.7%,65.8%,103%,90%,117%,85.8%,84.5%,85.2%,110%,81.5%,66.1%,68.4%,90.9%,97.4%,87.4%,115%,72.9%,71.3%,88.3%,101%
CCN(CCO)CCNc1ccc(C)c2sc3cc(OC)ccc3c(=O)c12,72.2%,20.1%,103%,64.2%,71.4%,70.1%,73.7%,77.2%,103%,79.3%,41.1%,33.1%,70.9%,67.7%,54%,71.2%,80.6%,98.9%,50.7%,94.2%
N#CCCCCCCCCCCC#N,106%,103%,139%,105%,113%,109%,92%,108%,87.7%,103%,99.4%,95.7%,103%,109%,105%,95.8%,110%,101%,99.4%,111%
Nc1ccc(N=Nc2ccccc2)c2cc(S(=O)(=O)O)ccc12,110%,104%,107%,109%,97.2%,98.8%,103%,101%,97%,103%,104%,94.6%,82.5%,101%,101%,96%,107%,103%,97.7%,118%
COC(=O)c1ccc2[nH]c(O)c(C(=Nc3ccc(N(C)C(=O)CN4CCN(C)CC4)cc3)c3ccc(CCO)cc3)c2c1,80.4%,8.34% (active),19%,31.2%,30%,29.6%,93.2%,28%,77.6%,57.3%,82.1%,43.8%,18.1%,31.4%,31.3%,56.4%,50%,73.7%,37.5%,38.3%
COc1cccc(NC(=O)NCCNc2nccc(-c3c(-c4ccc(F)cc4)nc4sccn34)n2)c1,76.9%,71.4%,140%,79.4%,88.5%,84.2%,103%,102%,119%,92.6%,56.4%,39.8%,48.3%,86.3%,77.6%,89.9%,61.6%,68.2%,72.6%,92.2%
COC(=O)c1ccc2[nH]c(O)c(C(=Nc3ccc(N(C)C(=O)CN4CCN(C)CC4)cc3)c3cccc(OC)c3)c2c1,8.57% (active),3.85% (active),-16.3% (active),13.1%,-55.7% (active),6.71% (active),29.9%,-11.2% (active),31.8%,8.85% (active),7.72% (active),-2.16% (active),-2.49% (active),12.7%,11.7%,20.3%,6.71% (active),36.6%,8.47% (active),19.5%
NC(N)=Nc1ccc(/C=C2\C=Cc3ccccc32)cc1,80.9%,13.6%,88.8%,42.4%,63.7%,64.5%,80.6%,81.3%,77.5%,73.4%,68%,36.1%,52.7%,75.6%,67.8%,51.9%,79.6%,69%,40%,91.6%
C/C(=N\Nc1ccc(Cl)cn1)c1ccccn1,18.2%,5.63% (active),2.78% (active),31%,19.4%,11.9%,-1.75% (active),-14% (active),-11.4% (active),2.33% (active),15.5%,16.7%,31.5%,21.5%,7.65% (active),20.9%,-61.9% (active),-28.3% (active),1.48% (active),13.5%
O=C1C(Br)=CC2C1C1C3CCC3C2(Br)C12OCCO2 (stereo not given),19.7%,15.8%,46%,51.7%,18.4%,25.6%,31.4%,14.5%,54%,44.4%,19%,8.84% (active),56.3%,81%,35.3%,32%,67.3%,54.9%,8.55% (active),55.7%
